Results on 58 molecules are retold here after PubChem BioAssay AID1851 (National Center for Advancing Translational Sciences (NCATS), 2009).

A word on the AC50: it is the concentration giving half of the maximal activity seen.

The campaign covered roughly 16,000 compounds. About 5,800 (36%) were called active. Not shown: some 23% with an inconclusive outcome. Some of the results follow. Unmarked numbers belong to inactive results. Calls follow the shape of the dose curve; as a rule, active = well fitted curve in the direction sought with a large enough effect; inconclusive = small, poorly fitted or top-dose-only effect, or effect the other way; inactive = no such curve, though single readings can be large or run the other way.
% is scaled to controls: 0 for no effect and ±100 for the full control effect.

For the assay, the target named is Cytochrome P450 2C19 (Homo sapiens) (UniProt P33261). Put plainly: Cytochrome panel assay with activity outcomes. Particulars: recombinant CYP, pro-luciferin dealkylation, luminescence, p450-cyp2c19; series mostly up to 57.1 µM.
Cytochrome P450 2C19 (Homo sapiens), sequence (P33261 whole entry, looked up): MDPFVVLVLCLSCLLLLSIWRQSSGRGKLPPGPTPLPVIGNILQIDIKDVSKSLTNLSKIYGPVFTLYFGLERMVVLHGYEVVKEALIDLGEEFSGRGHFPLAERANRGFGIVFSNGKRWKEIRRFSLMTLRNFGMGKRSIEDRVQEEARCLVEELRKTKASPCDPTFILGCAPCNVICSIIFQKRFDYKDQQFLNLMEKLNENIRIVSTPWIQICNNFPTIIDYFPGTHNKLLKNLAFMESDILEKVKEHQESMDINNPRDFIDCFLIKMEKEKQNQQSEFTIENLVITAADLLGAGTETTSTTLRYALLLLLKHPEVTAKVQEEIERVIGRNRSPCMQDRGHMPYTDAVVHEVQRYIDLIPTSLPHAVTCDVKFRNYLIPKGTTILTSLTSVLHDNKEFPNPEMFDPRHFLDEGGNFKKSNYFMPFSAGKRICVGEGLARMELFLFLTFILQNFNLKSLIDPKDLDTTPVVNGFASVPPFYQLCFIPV
Regarding `[O-][N+]1(CC[N+]2([O-])CCCCC2)CCCCC1`, the activity, negative = inhibition is 25.1% [at 11.4 µM].
As to `O=C(c1ccccc1)C1CN(c2ccccc2)CC1c1ccc(Cl)cc1` (stereo not drawn), the AC50 was 3.98 µM (active).
`CC(C)(C)NC(=S)Nc1ccc(Nc2ccccc2)cc1`: the AC50 is 4.47 µM (active).
Same read-out and setting: for `Cc1cc(=O)[nH]c(-n2[nH]c3c(c2=O)CCCC3)n1` the value was “inactive”; for `CCN(CC)C(=O)c1cc2cc([N+](=O)[O-])ccc2s1`, 15.8 µM (active); for `COCCn1c(=O)c(-c2ccc(Cl)cc2)nc2cnc(N3CCOCC3)nc21`, “inactive”.
The same measure, in the same setting: in the case of `CCC(NC(=O)c1ccccc1NC(=O)c1ccco1)C(=O)NC1CCCCC1` (stereo not drawn) it was 15.8 µM (active); in that of `O=C(c1cccc(F)c1)N1CCC2(CC1)CN(C(c1ccccc1)c1ccccc1)C2`, “inactive”; in that of `Cc1c(NC(=O)CSc2nnnn2C)c(=O)n(-c2ccccc2)n1C`, “inactive”.
As for `CN(C)CC[C@H](c1ccc(Cl)cc1)c1ccccn1`, the AC50 entry is “inactive”.
Regarding `CSc1ccc(S(=O)(=O)Nc2ccc3c4c(cccc24)CC3)cc1`, the AC50 is 0.447 µM (active).
As for `CC(=O)Nc1c(I)c(C(=O)N[C@H]2[C@@H](O)[C@H](O)[C@H](CO)O[C@@H]2O)c(I)c(N(C)C(C)=O)c1I`, the activity, negative = inhibition is 12.2% [at 25.6 µM].
Turning to `Cc1ccccc1-c1cncnc1NCc1cccs1`, the AC50 is 0.794 µM (active).
`CC(=O)Nc1ccc(S(=O)(=O)NC(CC(=O)NCCC2=CCCCC2)C(C)C)cc1` (stereo not drawn): the half-maximal activity concentration (AC50) is 10 µM (active).
`C[C@@H]1Cc2ccccc2N1NC(=O)c1ccc(Cl)c(S(N)=O)c1` (stereo partly drawn): the activity, negative = inhibition is -36.6% [at 25.6 µM].
As to `COc1cc(-c2nnc(SC/C=C/c3ccccc3)n2N)cc(OC)c1OC`, the AC50 was 15.8 µM (active).
`Cc1cccc(NC(=O)Cn2cccc2)c1`: the AC50 was 15.8 µM (active).
As for `Cn1c(-c2ccc(CN3CCCCC3)o2)nc2ccccc21`, the AC50 entry is “inactive”.
On to `CN(C)C(=O)CSC1c2ccccc2C(=O)N1c1ccccc1` (stereo not drawn), for which the AC50 result was “inactive”.
On to `c1csc(CNc2nc(-c3ccc4c(c3)OCO4)nc3ccccc23)c1`, for which the AC50 is 3.16 µM (active).
Still for that read-out and setting: for `Brc1ccc([C@H]2CN3CCSC3=N2)cc1` the value was “inactive”; for `COc1ccc(C(C(=O)NC2CCCCC2)N(C(=O)c2sc(C)nc2C)c2ccc(OC)cc2)cc1` (stereo not drawn), 14.1 µM (active).
As for `FC(F)(F)c1nnc2c(Sc3ccc(Cl)cc3)nc3ccccc3n12`, the AC50 entry was “inactive”.
As to `CC(=O)N1CCc2cc(S(=O)(=O)CCC(=O)Nc3c(C)n(C)n(-c4ccccc4)c3=O)ccc21`, the AC50 result was “inactive”.
Consider `O=C(Nc1cccc2ccccc12)/C(=C/c1ccc([N+](=O)[O-])cc1)NC(=O)c1ccccc1`, for which the AC50 is 7.94 µM (active).
Consider `CS(=O)(=O)N1CCC2(CCN(C(=O)Nc3cccc(C#N)c3)CC2)CC1`, for which the AC50 result is “inactive”.
As to `COCCNc1cc(-c2c(C)noc2C)ncn1`, the AC50 result is “inactive”.
Still for that read-out and setting: in the case of `CC(CCc1ccccc1)NC(=O)C(=O)NCCO` (stereo not drawn) it was 31.6 µM (active); in that of `COc1ccc(C(C(=O)NCc2ccccc2)N(Cc2cccs2)C(=O)c2cnccn2)cc1` (stereo not drawn), 7.08 µM (active).
Consider `CCOC(=O)C1CCN(Cc2cnc(Oc3ccc(OC)cc3)s2)CC1`, for which the AC50 was 7.94 µM (active).
Turning to `Cc1ccccc1-c1nc(N2CCNCC2)c2ccccc2n1`, the AC50 result was “inactive”.
With `Cc1cc(C(C)(C)CC(C)(C)C)ccc1OCCOCC[N+](C)(C)Cc1ccccc1`, the AC50 result is “inactive”.
With `Nc1nc(SCc2ccccc2Cl)cc(C(=O)O)n1`, the activity, negative = inhibition is 35% [at 11.4 µM].
As for `O=C(CCNS(=O)(=O)c1ccc2c(c1)CCC(=O)N2)NCc1ccc2c(c1)OCO2`, the AC50 entry is “inactive”.
As for `CNC(=O)c1c(I)c(C(=O)NCC(=O)Nc2c(I)c(C(=O)O)c(I)c(C(=O)NCCO)c2I)c(I)c(N(C)C(C)=O)c1I`, the AC50 result was “inactive”.
Consider `O=C(NCCN1CCCCC1)c1ccc(I)cc1`, for which the AC50 entry was “inactive”.
For the molecule `CCCc1cc2c(cc1NC(=O)c1ccccc1Cl)OCO2`, the AC50 is 0.398 µM (active).
As to `Cc1c(CCO)c(=O)n(C)n1C(=O)c1ccc(F)cc1`, the AC50 was 17.8 µM (active).
For the molecule `COc1ccc(C(=O)N2CCC[C@@]3(CCN(Cc4cc(C(F)(F)F)cc(C(F)(F)F)c4)C3)C2)cc1`, the AC50 entry is “inactive”.
On to `COc1ccc(CCN(C)Cc2ccc(OCc3ccccc3)c(OC)c2)cc1OC`, for which the AC50 entry is “inactive”.
With `Nc1c(C(=O)NCc2ccccc2)sc2nc3c(cc12)C(=O)CCC3`, the AC50 entry was “inactive”.
For `CC(C)(C)N1C(=O)[C@H]2[C@@H]3[C@H](O)C=CC(=O)[C@H]3CC[C@H]2C1=O`, the activity, negative = inhibition was 23.7% [at 11.4 µM].
In the case of `COc1ccc(NC(C)=O)cc1NC(=O)CN1CCN(CC(=O)Nc2ccccc2Cl)CC1`, the AC50 is 7.94 µM (active).
As for `CC(C)n1nnnc1-c1cc(Cl)cc(Cl)c1`, the AC50 is 7.94 µM (active).
`COc1ccc(CNc2ccnc(-c3c(C)noc3C)n2)c(OC)c1`: the AC50 was 1.58 µM (active).
Consider `COc1ccc(NC(=O)N2CCC3(CC2)CCN(C(=O)c2cccn2C)CC3)cc1`, for which the AC50 result is “inactive”.
With `CC(=O)Nc1ccc(NC(=O)CSc2nnc(-c3ccccc3)n2Cc2ccc3c(c2)OCO3)cc1`, the AC50 is 3.55 µM (active).
With `O=C(Nc1cccc(-c2nc3ccccc3s2)c1)c1ccc2c(c1)OCO2`, the AC50 is 7.08 µM (active).
Consider `Clc1cccc(Nc2nnc(-c3ccccc3)c3ccccc23)c1`, for which the AC50 was 0.794 µM (active).
For `CS(=O)(=O)N1CCC[C@@]2(CCN(c3ccccn3)C2)C1`, the AC50 result is “inactive”.
Consider `Nc1c(-c2cccs2)cnn1-c1nc(-c2ccc(Cl)cc2Cl)cs1`, for which the AC50 is 0.0708 µM (active).
On to `Cc1ccc(/C=C/C(=O)NC(=S)Nc2ccccc2C(=O)NC2CCCCC2)cc1`, for which the AC50 is 14.1 µM (active).
Consider `CSc1nc2cc(S(=O)(=O)N3CCCCC3)ccc2s1`, for which the half-maximal activity concentration (AC50) is 1.26 µM (active).
As for `CC1(C)Oc2ccc(C#N)cc2[C@H](N2CCCC2=O)[C@H]1O`, the AC50 result is “inactive”.
As for `CS(=O)(=O)N1CCC[C@@]2(CCN(C(=O)Nc3cccc(F)c3)C2)C1`, the AC50 entry was “inactive”.
For the molecule `CO[C@H]1COC(=O)[C@@H](C)COC(=O)[C@@H](Cc2ccccc2)NC(=O)C/C=C\[C@H]1C`, the activity, negative = inhibition is 10.6% [at 11.4 µM].
Turning to `CCOc1cc2[nH]c(=O)n(CCC(=O)NCc3ccc(OC)cc3)c(=O)c2cc1OCC`, the AC50 result is “inactive”.
Turning to `CN(C)c1cc(-c2cccc(NS(C)(=O)=O)c2)ncn1`, the AC50 result was “inactive”.
